Laboratory results from PubChem BioAssay AID651871 (Sanford-Burnham Center for Chemical Genomics, 2012).
Where “and” joins values, the source holds several entries; their conditions need not be identical. Equal values may be shown once.

Test system: HL-1
Test: protection of cardiomyocytes from stress damage, SAR follow-up, cell-based, panel, H9c2 and HL-1, ATP luminescence, set 2 (AID 651871);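 note: cells exposed to stressor for 2 h before ATP readout; reference of the scale not given here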
Conditions: H9c2/HL-1 cardiomyocytes, H2O2 oxidative stress; with H2O2, run 2, at 79 µM (top of the series)

Compound	activity (protection/inhibition)
COc1ccc2nc(-c3cc(OC)c(OC)c(OC)c3)cc(C(=O)NCC(=O)Nc3ccc(C(C)=O)cc3)c2c1	27.5% and 38.9%
COc1cc(-c2cc(C(=O)Nc3cccc(C(=O)NCc4ccccc4)c3)c3ccccc3n2)cc(OC)c1OC	25%
CCOC(=O)c1cccc(NC(=O)CNC(=O)c2cc(-c3cc(OC)c(OC)c(OC)c3)nc3ccccc23)c1	44%
COc1ccc2c(c1OC)C(=O)N1c3ccccc3C(=O)N(Cc3cccc(Cl)c3Cl)C21 (centres undefined)	-0.168% and -1.52% and -3.02%
